From PubChem BioAssay AID720700 (The Scripps Research Institute Molecular Screening Center, 2013)
The campaign covered roughly 370,000 compounds. About 3,100 (0.84%) were called active. The sample holds actives, similar compounds and a random draw of the others, so the mix is not that of the screen. Cut-off read from the data, not from the text of the source: active = inhibition above about 9.5%; inactive = the rest.

target: 1-phosphatidylinositol 4,5-bisphosphate phosphodiesterase gamma-1 (Homo sapiens) (UniProt P19174); assay: blockers of human PLCG1 activity – biochemical, fluorescence, purified enzyme, primary screen (AID 720700); conditions: purified PLC-gamma1, fluorogenic substrate, at 12.2 µM, active compounds read high
Sequence (P19174 whole entry, looked up): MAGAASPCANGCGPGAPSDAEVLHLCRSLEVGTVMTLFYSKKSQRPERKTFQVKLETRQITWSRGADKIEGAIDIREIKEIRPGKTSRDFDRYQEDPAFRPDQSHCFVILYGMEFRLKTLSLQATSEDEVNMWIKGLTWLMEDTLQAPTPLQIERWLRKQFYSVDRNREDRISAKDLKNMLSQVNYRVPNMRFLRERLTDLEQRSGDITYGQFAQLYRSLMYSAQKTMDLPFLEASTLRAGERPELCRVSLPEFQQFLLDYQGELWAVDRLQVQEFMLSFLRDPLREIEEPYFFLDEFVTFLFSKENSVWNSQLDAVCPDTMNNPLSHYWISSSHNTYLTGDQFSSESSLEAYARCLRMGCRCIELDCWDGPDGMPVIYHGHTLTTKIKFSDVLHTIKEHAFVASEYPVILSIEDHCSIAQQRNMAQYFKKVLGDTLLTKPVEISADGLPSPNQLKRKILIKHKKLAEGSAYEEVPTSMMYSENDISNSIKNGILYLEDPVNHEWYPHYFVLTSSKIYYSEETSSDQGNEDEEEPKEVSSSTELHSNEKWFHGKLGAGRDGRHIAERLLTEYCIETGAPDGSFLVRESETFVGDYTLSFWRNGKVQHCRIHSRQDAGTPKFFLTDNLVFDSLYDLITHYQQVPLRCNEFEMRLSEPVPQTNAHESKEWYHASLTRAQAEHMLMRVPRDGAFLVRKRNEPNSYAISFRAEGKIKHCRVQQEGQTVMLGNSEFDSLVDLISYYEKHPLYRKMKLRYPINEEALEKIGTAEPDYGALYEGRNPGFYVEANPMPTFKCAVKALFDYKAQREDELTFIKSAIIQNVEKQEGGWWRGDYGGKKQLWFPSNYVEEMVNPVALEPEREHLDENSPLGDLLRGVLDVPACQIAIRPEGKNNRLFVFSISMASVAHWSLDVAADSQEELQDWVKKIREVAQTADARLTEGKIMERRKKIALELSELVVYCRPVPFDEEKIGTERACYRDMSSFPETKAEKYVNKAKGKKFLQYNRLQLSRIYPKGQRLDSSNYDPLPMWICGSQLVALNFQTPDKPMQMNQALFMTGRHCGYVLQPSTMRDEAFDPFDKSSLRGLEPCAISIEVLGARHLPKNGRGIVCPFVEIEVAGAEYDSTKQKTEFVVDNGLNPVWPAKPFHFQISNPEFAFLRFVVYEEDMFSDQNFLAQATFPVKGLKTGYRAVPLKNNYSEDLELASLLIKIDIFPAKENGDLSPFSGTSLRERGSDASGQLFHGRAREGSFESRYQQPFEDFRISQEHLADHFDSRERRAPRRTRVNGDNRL

inhibition, inactive:
O=C(NC(C(=O)NCCN1CCOCC1)C12CC3CC(CC(C3)C1)C2)C1CCCCC1 (stereo not drawn) -1.07%
CN(C)/C=C(/C(=O)c1ccc(F)cc1)S(=O)(=O)c1ccc(F)cc1 -0.23%
CCCCNC(=O)C[C@H]1C(=O)N(Cc2ccc(OC)cc2)C2=CCCC[C@@]21C(=O)OCC 4.39%
CN(C)S(=O)(=O)c1cccc(NC(=O)COc2ccc3ccccc3c2)c1 2.81%
COc1cccc(CNC(=O)C2CCCN(c3nc4ccccc4o3)C2)c1OC (stereo not drawn) 0.94%
Cc1ccccc1NC(=O)C1CCN(c2ncccn2)CC1 -3.53%
FC(F)(F)c1cccc(NC(=S)OC2CCC23CCC(c2ccccc2)CC3)c1 (stereo not drawn) -0.1%
CCC(c1ccc(NC(=O)OC(C)(C)C)cc1)c1cc(OC)cc(OC)c1 (stereo not drawn) 1.5%
Fc1ccc2nc(COCc3nc4ccc(F)cc4[nH]3)[nH]c2c1 -0.44%
COC(=O)c1cc(S(=O)(=O)N2CCN(c3ccccc3C)CC2)cn1C -2.77%
Cc1cc(C(=O)NN=C/C=C/c2ccco2)n[nH]1 -16.7%
C=CCN1[C@@H](Cc2ccccc2)COc2cccc(N3CCSCC3)c2S1(=O)=O 1.11%
O=C(CCS(=O)(=O)c1ccccc1)Nc1ccc(Cl)c(Cl)c1 -5.17%
Cc1cccc(C(=O)Nc2c(-c3ccc(F)cc3)nc3ncccn23)c1 -270%
CCCCNC(=O)C[C@H]1C[C@@]2(C(=O)OC)C(=C[C@H](COCc3ccccc3)O[C@@H]2C)N(Cc2ccc(Cl)cc2Cl)C1=O 2.69%
CC(=O)c1cccc(OCC(=O)OCC(=O)Nc2cc(S(=O)(=O)N3CCCCC3)ccc2C)c1 1.9%
C#CCN([C@H](C(=O)OC)C(C)CC)S(=O)(=O)c1ccccc1Br (stereo partly drawn) -0.23%
CCOc1ccccc1NC(=O)COc1ccc(S(=O)(=O)N2CCCC2)cc1 -0.48%
O=S(=O)(Nc1ncccn1)c1ccc(NS(=O)(=O)c2cccc(Cl)c2Cl)cc1 4.05%
CC(=O)O[C@@]1(C(C)=O)CCC2[C@H]3C=C(C)C4=CC(=O)CC[C@@]4(C)C3CC[C@]21C (stereo partly drawn) -2.78%
Cc1c[nH]c2cccc(-c3ccc(Cl)cc3)c12 -12%
CC(C)(C)NC(=O)C(c1cccnc1)N(C(=O)c1cnco1)c1ccc(C(C)(C)C)cc1 (stereo not drawn) 0.93%
COc1ccc(CCNC(=O)CSc2nc3c([nH]2)c(=O)n(C)c(=O)n3C)cc1 -0.19%
O=S1(=O)c2ccc(Br)cc2OC[C@@H](Cc2ccccc2)N1Cc1cn(Cc2ccco2)nn1 6.61%
CCC[C@H]1C(=O)CC[C@@]23CCCN2C(=O)CCC[C@@H]13 -1.51%
O=C(CSc1nnc(-c2ccccn2)n1-c1ccccc1)Nc1ccc2cn[nH]c2c1 3.11%
Cc1cc(O)c(NC(=O)c2ccc(C)c([N+](=O)[O-])c2)cc1C 4.76%
C(=C\c1ccccc1)/CSc1nnc(-c2cccnc2)n1Cc1ccco1 -1.89%
CS(=O)(=O)Nc1cccc(C2=NN(C(=O)c3cccc(F)c3)C(c3cccs3)C2)c1 (stereo not drawn) -0.97%
COCCCn1c(SCC(=O)Nc2ccccc2)nnc1-c1ccncc1 -0.81%
CN1c2ccc(C=O)c3c(C=O)ccc(c23)N(C)C1(C)C -156%
CCCOc1ccc(Oc2c(Cl)cnn(Cc3cccc4ccccc34)c2=O)cc1 -1.93%
Cc1ccc(-n2ncc3c2CC(C)(C)CC3NC(=O)Cc2c(C)noc2C)cc1 (stereo not drawn) 0.61%
C=CCN(C(=O)[C@@H](CCCC)[C@@H](O)c1ccc(Cl)cc1)c1ccccc1 -0.11%
C[C@@H]1COc2cccc(N3CCCC3)c2S(=O)(=O)N1C -3.06%
Cc1n[nH]c(=O)n1-c1ccc(Oc2ccccc2)cc1 -0.23%
O=C(CN1CCOCC1)Nc1c(Cl)cc(Cl)cc1Cl 0.95%
CCOC(=O)[C@]12CCCC=C1N(Cc1ccc(OC)cc1)C(=O)[C@@H]2CC(=O)N1CCOCC1 0.69%
O=C(COC(=O)Cc1ccccc1F)NCCc1ccccc1 -0.55%
O=C(NCc1ccccc1Cl)c1ccc2c(=O)n(CC3CCCO3)c(=S)[nH]c2c1 (stereo not drawn) 2.56%
CN(C)Cc1cn(-c2ccc(-c3noc4c3C(=O)N(CC(=O)N3CCOCC3)CC4)cc2)nn1 -16.7%
COC(=O)[C@]1(C#N)CC(=O)N(CC2CCCCC2)[C@@H]1c1ccccc1 8.67%
CC(CCN1CCC(C(O)(c2ccccc2)c2ccccc2)CC1)Oc1ccc(Cl)cc1 (stereo not drawn) 3.75%
CC(=O)c1c(C)[nH]c(C(=O)OCC(=O)Nc2sc3c(c2C#N)CCCC3)c1C -7.9%
COC(CNC(=O)[C@H](Cc1ccccc1)NC1(C(=O)NC2CCCCC2)CCCCC1)OC 0.41%
CCN(CC)C(=O)CC[C@H]1CC[C@]2(CCCN(Cc3ccc(Cl)cc3)C2)O1 3.26%
O=C(NCc1ccccc1)[C@H]1CCCN1C(=O)[C@H]1CCCN1C(=O)c1cc(F)cc(F)c1 0.04%
CN(CCO)Cc1csc2ccc(Br)cc12 1.91%
Cc1[nH]c(C)c(S(=O)(=O)N2CCN(c3cccc(C(F)(F)F)c3)CC2)c1C(=O)N1CCCCC1 0.49%
C=CC[C@@H](CC(=O)N[C@@H](CO)Cc1ccccc1)C(=O)NCCOC(=O)[C@@H](CC=C)CC(=O)OC(C)(C)C 5.69%
N#CCC[C@H]1CC[C@]2(CCCN(Cc3ccc(Cl)cc3)C2)O1 -3.24%
CCCc1ccc(OCC(O)CN2CCN(C(=O)OCC)CC2)cc1 (stereo not drawn) 8.68%
Cc1ccccc1NC(=O)COC(=O)c1ccc(Sc2ncn[nH]2)c([N+](=O)[O-])c1 -0.83%
O=c1c([N+](=O)[O-])cccn1Cc1ccc(F)cc1Cl 3.37%
CCN(CC(=O)Nc1ccc(C)c(S(=O)(=O)N(C)C)c1)Cc1ccccc1 0.58%
CN(C(N)=NC(=O)/C=C/c1ccccc1)C(C#Cc1ccccc1)Cc1ccccc1 (stereo not drawn) -3.61%
CN(C)c1ccc(/C=C2\NC(=S)N(Cc3ccccc3)C2=O)cc1 -48.2%
CC1(C(=O)NCc2ccccc2)CSCC(=O)N1CCCn1ccnc1 (stereo not drawn) 0.21%
Cc1ccc(CCN2CC(C(=O)NCCc3ccccc3)CC2=O)cc1 (stereo not drawn) 7.32%
Cn1c(=O)n(C)c2cc(NS(=O)(=O)c3ccc(F)cc3)ccc21 0.25%
Cc1cccc(NC(=O)c2ccc(COc3ccccc3[N+](=O)[O-])o2)n1 -0.91%
O=C(CSc1ccccc1)Nc1cccc(S(=O)(=O)N2CCCCC2)c1 5.78%
O=C(c1cccc(C(F)(F)F)c1)N1CC[C@H]2[C@H](CCCN2Cc2cc(F)cc(F)c2)C1 -2.47%
CCOC(=O)Nc1ccc(S(=O)(=O)N(C)C(C)C)cc1 0.75%
C[C@H]1CN(c2ccc(Br)cc2)C(=O)[C@@H]1CC(=O)Nc1ccc(Br)cc1 -2.46%
COc1ccc(N2CCN(CCNS(=O)(=O)c3ccc(Cl)s3)CC2)cc1 -2.58%
COc1ccc(C(=O)OCCN(C)C2CN(Cc3cn(Cc4cccc(C)c4)nn3)S(=O)(=O)C2)cc1OC (stereo not drawn) 3.3%
COc1ccc(CSc2nnc(-c3cccc(C)c3)n2C)cc1 1%
Cc1ccc(NS(=O)(=O)c2ccc3c(c2)n(C)c(=O)c(=O)n3C)c(C)c1 -0.33%

inhibition, active:
CCOC(=O)[C@]12CCCC=C1N(CCCOC)C(=O)[C@@H]2CC(=O)N1CCOCC1 10.2%
COc1cc(NC(=O)COC(=O)c2ccc([N+](=O)[O-])s2)cc(OC)c1OC 16.4%
O=S(=O)(Nc1ccc(Oc2ncccn2)c(Cl)c1)c1ccc(F)cc1 9.74%
FC(F)(F)c1cnc(Oc2ccccc2-c2nnc(-c3ccc(Cl)cc3)o2)c(Cl)c1 12.3%
CC1(C)CC(=O)C=C(NC2CC(C)(C)NC(C)(C)C2)C1 9.6%
CC1(C)CC(=O)C=C(NCCN2CCNCC2)C1 10.7%
COC(=O)CN1C(=O)C(O)=C(C(C)=O)C1c1ccc([N+](=O)[O-])cc1 (stereo not drawn) 10.5%
CC(C)Cn1cnc2c1c(=O)n(CC(O)c1ccccc1)c(=O)n2CC(C)C (stereo not drawn) 16.4%
Cc1nc(-c2ccc(F)cc2)c(CC(=O)N2CCN(S(=O)(=O)c3ccc(F)cc3)CC2)s1 12.6%
O=[N+]([O-])c1cc(C(F)(F)F)ccc1NN=C1CCCC1 11.1%
COc1ccccc1C(=O)Nc1cccc(C(=O)N2CCOCC2)c1 12.6%
S=c1[nH]nc(-c2cccnc2)n1/N=C/C(Cl)=C\c1ccccc1 12.7%
Cc1c(C(=O)c2cccc([N+](=O)[O-])c2)c2ccccn2c1CCC#N 11.7%
N#Cc1c(NC(=O)C2CCCO2)sc2c1CCCCC2 (stereo not drawn) 12.2%
Cc1nc2ccc(NC(=O)c3cccc(S(=O)(=O)N4CCOCC4)c3)cc2s1 14%
O=C(NC12CC3CC(CC(C3)C1)C2)N1CCCC(CO)C1 (stereo not drawn) 11.5%
Nc1nc(NCC(=O)O)nc(N2CCCCCC2)c1[N+](=O)[O-] 9.71%
Cc1c(C#N)c2ncn(CC#N)c(=O)c2n1-c1ccccc1 9.69%
C=CCOc1ccc(Cl)cc1CNCCCN1CCOCC1 10.7%
